Experimental data taken from ChEMBL document CHEMBL4513216, “Probing the Open Global Health Chemical Diversity Library for Multistage-Active Starting Points for Next-Generation Antimalarials” (ACS Infect Dis, 2020).
Out of some 69,000 compounds screened, about 8,600 (12%) showed an effect of 50% or more. Shown is part of a subset that was picked to be rich in strong results.

test system: Plasmodium berghei; experiment: Screen against P. berghei liver stage (PbLuc), transformed with Luciferase, at 10uM; type: functional, HepG2; details: tested at 10 uM

Question: `O=C(NC1CC1)c1ccn(COc2c(Cl)cccc2Cl)n1` was tested. Which INHIBITION did it give?
Answer: 43.3%

Question: For `c1cncc(CN2CC(Cc3nccc4cc[nH]c34)C2)c1`, which INHIBITION is on record?
Answer: 19.3%

Question: How did the INHIBITION turn out when `CC(C1CCN(Cc2c(Cl)cncc2Cl)CC1)N1CCN(C)CC1` (stereo unspecified) was run?
Answer: 51.3%

Question: Which INHIBITION does the source give for `CCOC1CC2(CCN(Cc3nccn3C)CC2)C1` here?
Answer: -11.6%

Question: For `Cc1ccc(N2CCCC(NCC3=Cc4ccccc4OC3)C2)nn1` (stereo unspecified), which INHIBITION is on record?
Answer: -4.94%

Question: `O=C(c1ccoc1)N1CCc2ncc(Cn3cccn3)n2CC1` was tested. Which INHIBITION did it give?
Answer: -3.33%

Question: How did the INHIBITION turn out when `CN(C)C(=O)CN(C)C(=O)c1cnc(Cc2ccc(F)cc2)s1` was run?
Answer: 2.37%

Question: How did the INHIBITION turn out when `Cc1nc(NCc2noc(C3CCCO3)n2)c2ccsc2n1` (stereo unspecified) was run?
Answer: 73.2%

Question: How did the INHIBITION turn out when `Cc1nc(C2CCNCC2)cc(N(C)Cc2cc3cc(F)ccc3[nH]2)n1` was run?
Answer: 33.5%

Question: How did the INHIBITION turn out when `CN(Cc1ccncc1)C1CC2(CCN(Cc3ccccn3)CC2)C1` was run?
Answer: 28.7%

Question: Which INHIBITION does the source give for `NCC(=O)N1CCC2(CC1)CN(C(=O)Cc1ccc(Cl)cc1)CCO2` here?
Answer: -26.3%

Question: For `CCN(CC)CCn1cc(NC2CCN(C(C)(C)C)CC2)cn1`, which INHIBITION is on record?
Answer: -13.1%

Question: How did the INHIBITION turn out when `Cc1cc(N2CCN(C(=O)[C@@H]3C[C@H]4C=C[C@@H]3C4)CC2)nc2ccccc12` was run?
Answer: -13.2%

Question: For `Cc1nnsc1-c1nnc2sc(C(C)C)nn12`, which INHIBITION is on record?
Answer: 12.5%

Question: Which INHIBITION does the source give for `O=C(NCCN1CCOCC1)c1nc2ccccc2c(=O)[nH]1` here?
Answer: 45.7%

Question: For `CCn1ncc2c1CCCC2NCc1cscn1` (stereo unspecified), which INHIBITION is on record?
Answer: 35.4%

Question: How did the INHIBITION turn out when `Nc1cc(-c2cncnc2C2CCN(C(=O)c3ccccc3)C2)ccn1` (stereo unspecified) was run?
Answer: 3.48%

Question: For `O=C(NCC1CCCN1Cc1ccccc1)NCC1(O)CCC1` (stereo unspecified), which INHIBITION is on record?
Answer: 53.8%

Question: With `O=C(c1cnccn1)N1C[C@@H](OCc2cccnc2)[C@H]2OCCC[C@H]21` as the compound, how does the INHIBITION read?
Answer: 14.6%

Question: `CCS(=O)(=O)N1CCC2(CC1)CN(c1cncnc1)C(=O)CO2` was tested. Which INHIBITION did it give?
Answer: 14.1%

Question: How did the INHIBITION turn out when `O=C(Cc1ccccn1)N1CCN(C(=O)CC2CCCCC2)CC1` was run?
Answer: 13.6%

Question: Which INHIBITION does the source give for `O=c1c(Cc2ccc(Cl)cc2Cl)c(O)ccn1CC1CC1` here?
Answer: 86.6%

Question: Which INHIBITION does the source give for `CCc1oc(C(=O)N2CCC(N(CC)C(C)=O)C2)cc1CN(CC)CC` (stereo unspecified) here?
Answer: 19.4%

Question: How did the INHIBITION turn out when `CCc1nc(C2CCCN2Cc2nnc(Cc3ccccc3)o2)no1` (stereo unspecified) was run?
Answer: 5.97%

Question: How did the INHIBITION turn out when `O=C(NCc1ccco1)[C@@]12CCO[C@@H]1CCN(CCN1CCCC1)C2` was run?
Answer: 22.4%

Question: How did the INHIBITION turn out when `O=C1CC(c2ccc(C(F)(F)F)cc2)c2c(n3ccsc3nc2=O)N1` (stereo unspecified) was run?
Answer: 17%

Question: For `Cn1cc(Br)c(C(=O)NCCCn2cc(Br)cn2)n1`, which INHIBITION is on record?
Answer: -16.3%

Question: For `Cn1c(C(=O)N2CC[C@@]3(O)CCCC[C@H]3C2)cc2ccccc21`, which INHIBITION is on record?
Answer: -9.51%

Question: Which INHIBITION does the source give for `Cc1nn(C)c(N(C)C)c1CNCCOc1ccc2c(c1)OCO2` here?
Answer: -20.893%

Question: With `CCN(c1ccccc1)S(=O)(=O)c1cc(C(=O)O)cc2c1CCC2` as the compound, how does the INHIBITION read?
Answer: 56.5%

Question: With `Cc1nn(C)c(N(C)C)c1CNCC(O)COc1cccc(F)c1` (stereo unspecified) as the compound, how does the INHIBITION read?
Answer: 83.2%

Question: Which INHIBITION does the source give for `CN(Cc1ccc2c(c1)OCO2)Cc1nc2c(cnn2C)c(=O)[nH]1` here?
Answer: 13.9%

Question: Which INHIBITION does the source give for `CCOCC(=O)Nc1cccc(Oc2ccccn2)c1` here?
Answer: -13.4%

Question: For `CCc1ncncc1C(=O)NCCNS(=O)(=O)c1ccccc1`, which INHIBITION is on record?
Answer: -118%

Question: How did the INHIBITION turn out when `Nc1c(Cl)cnn1C1CCN(Cc2ccccc2)C1` (stereo unspecified) was run?
Answer: 37.7%

Question: Which INHIBITION does the source give for `CCc1nc(N2CCN(c3ncccc3C#N)CC2)c2cnn(C)c2n1` here?
Answer: 53.7%

Question: `Cc1cnn(CC(C)NCc2ccc(OCC(N)=O)cc2)c1` (stereo unspecified) was tested. Which INHIBITION did it give?
Answer: 58.5%

Question: With `O=C(O)CCn1ccc(=O)c2cc(F)ccc21` as the compound, how does the INHIBITION read?
Answer: 38.1%

Question: How did the INHIBITION turn out when `O=C(Nc1ccccn1)c1cncc(C2CCNCC2)n1` was run?
Answer: -35.5%

Question: `O=C(NC[C@H]1OC[C@@H](NCc2ccccc2)[C@@H]1O)Nc1ccccc1` was tested. Which INHIBITION did it give?
Answer: 17.7%

Question: For `COC[C@@H]1CCC[C@]12CN(Cc1cccc(C)n1)CCO2`, which INHIBITION is on record?
Answer: -11.8%

Question: How did the INHIBITION turn out when `COC[C@]12COC[C@H]1CN(Cc1ccc3c(c1)OCO3)C2` was run?
Answer: 35.8%

Question: With `CN1CCN(C(=O)c2cc(-c3cnc(N4CCCC4)nc3)cn2C)CC1` as the compound, how does the INHIBITION read?
Answer: -2.17%

Question: For `CCOCC(=O)N1CCC(C2CCN(Cc3ccc(Cl)cc3)C2)CC1` (stereo unspecified), which INHIBITION is on record?
Answer: 26.9%

Question: How did the INHIBITION turn out when `COCCCNC(=O)c1ccccc1-n1cc(CN(C)C)cn1` was run?
Answer: 20.8%

Question: `Cc1cc(C(=O)NC2CCc3c(ccc(=O)n3CC3CC3)C2)no1` (stereo unspecified) was tested. Which INHIBITION did it give?
Answer: 36.5%

Question: How did the INHIBITION turn out when `Cc1nc(CCNC(=O)C2CCN(C(C)C)CC2)sc1Cl` was run?
Answer: -3.72%

Question: Which INHIBITION does the source give for `COCC1CCN(CCCc2cn[nH]c2)CC1` here?
Answer: 30.8%

Question: With `O=C(NC1CC1)c1cc(C2CC2)nc2onc(C3CCNCC3)c12` as the compound, how does the INHIBITION read?
Answer: 24.2%

Question: Which INHIBITION does the source give for `CCC(O)Cn1nc(-c2ccc(C(=O)O)cc2)cc1-c1cccc(F)c1` (stereo unspecified) here?
Answer: 19.75%

Question: How did the INHIBITION turn out when `NCc1cnn(-c2ccccc2C(=O)NCc2ccccn2)c1` was run?
Answer: 53.2%
